Compound activity as filed in PubChem.
hcDAF-12 act: activators of H. contortus DAF-12 nuclear receptor; HEK293 hcDAF-12 lit1-tk-luc reporter, luminescence; 0% DMSO, 100% Δ7-dafachronic acid; activation, % at 6.8 µM; actives 1.4% (n = 370,000); AID 652067;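 active means activation above the mean of all tested compounds plus 3 SD, cut at about 5.5% in these data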;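 further: 100% = response to 3 µM Δ7-dafachronic acid high control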
DAX1 inh-1: DAX1 (NR0B1) inhibition, primary screen; HEK293T StAR-luciferase reporter, SF-1/DAX-1 repression relief; inhibition, % at 6.8 µM; actives 1.1% (n = 370,000); AID 652010;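 active means inhibition above the mean over all tested compounds plus 3 SD, cut at about 3.6% in these data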;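 further: 0% = DAX-1 cells with DMSO and 100% = cells lacking DAX-1 with DMSO; higher inhibition means more luminescence from relief of DAX-1 repression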
SMARCA2 activ: SMARCA2 function activation, primary screen; MG213 cells, MMTV-luciferase reporter, dexamethasone, overnight; actives 1% (n = 370,000); activation, % at 9.1 µM; in the data active means activation above about 7.8%;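 further: 0% = vehicle wells and 100% = reference activator wells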
ssDAF12 agonist: activates DAF-12 receptor from parasite S. stercoralis | HEK293 ssDAF-12/GRIP1 lit1-tk-luc reporter, luminescence; % of 3 µM dafachronic acid response | activation, % at 6.8 µM | actives 1% (n = 370,000) | AID 652126;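 active means activation above the mean over all tested compounds plus 3 SD, cut at about 0.9% in these data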;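 further: 0% = DMSO-only wells and 100% = 3 µM delta7-dafachronic acid wells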
DAX1 inh-2: inhibits human nuclear receptor DAX1 | P51843 | HEK293 Gal4-DAX1 luciferase reporter, luminescence | inhibition, % at 6.75 µM | actives 0.99% (n = 340,000);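 active means inhibition above the mean over all tested compounds plus 3 SD, cut at about 4.2% in these data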;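 further: 0% = DAX1-transfected cells with DMSO and 100% = empty-vector control cells with DMSO; inhibition shows as a rise in luminescence from relieved DAX1 repression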
Target sequence (P51843 207-470 limits assumed): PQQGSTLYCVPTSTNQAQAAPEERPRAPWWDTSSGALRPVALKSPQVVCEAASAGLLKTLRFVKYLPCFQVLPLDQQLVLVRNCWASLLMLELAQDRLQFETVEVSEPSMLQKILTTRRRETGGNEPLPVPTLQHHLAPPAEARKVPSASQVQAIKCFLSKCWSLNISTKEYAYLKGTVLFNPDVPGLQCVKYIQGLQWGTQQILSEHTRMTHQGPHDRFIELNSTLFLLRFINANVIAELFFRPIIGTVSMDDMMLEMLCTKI
hgDAF-12 ag: activates the H. glycines DAF-12 receptor ligand-binding domain | HEK293 GAL4-hgDAF12 UAS-luciferase reporter, agonist luminescence; normalized to butyrate control | activation, % at 6.8 µM | actives 1.8% (n = 370,000) | AID 687014;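 active means activation above a cutoff set at the mean of all screened compounds plus 3 SD, cut at about 10% in these data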;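 further: 0% = DMSO wells and 100% = sodium butyrate wells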
* marks the source's active call; other numbers are inactive results; / = no result shown. The list is not random: actives were taken first. Their share in the collection is about 4.8%.

SMILES | hcDAF-12 act | DAX1 inh-1 | SMARCA2 activ | ssDAF12 agonist | DAX1 inh-2 | hgDAF-12 ag
COC(=O)c1c(-c2ccccc2)csc1NC(=O)c1ccco1 | 0 | 3 | 6 | -1 | 0 | 11*
COc1ccc(-c2csc(C(O)c3ccccc3)n2)cc1 (stereo not given) | 3 | 3.8* | 2 | 0 | / | 5
O=C(COC(=O)COc1cccc(C(F)(F)F)c1)Nc1ccc(N2CCOCC2)cc1 | 6.1* | -2 | 1 | -1 | 0 | 0
CCOc1ccc(NC(=O)CSc2nc3[nH]ncc3c(=O)[nH]2)cc1 | 1 | -4 | 2 | 0 | -1 | 4
O=C(CSc1ccc(Cl)cc1)Nc1ccccc1 | 1 | 0 | -3 | -1 | 1 | 6
COc1ccc(-c2nnc(N(C)C(=O)C3CCCO3)s2)cc1 (stereo not given) | 3 | 1 | -1 | 0 | 1 | 13*
COc1ccc(-c2ccc(SC)nn2)cc1 | 5 | 4.4* | 1 | -1 | -3 | 5
Nc1nc(CSc2nc3ccccc3[nH]2)cs1 | 4 | 0 | 3 | 0 | 4.6* | 4
O=C(CSc1nnc(Cc2ccccc2)o1)c1ccc(F)cc1 | -1 | 0 | 0 | -1 | 0 | 1
COCc1nnc(NC(=O)COc2ccc3c(c2)OCO3)s1 | 4 | 0 | 1 | -1 | 1 | 1
O=C(N=Nc1c(O)n(Cc2ccccc2)c2ccccc12)c1ccc(O)cc1 | 6.0* | 3.6* | 2 | 0 | 1 | 8
O=C(CSc1n[nH]c(-c2ccncc2)n1)NC1CCS(=O)(=O)C1 (stereo not given) | -1 | 0 | 1 | -1 | 1 | -1
CN(C)C(CNS(=O)(=O)c1cc([N+](=O)[O-])ccc1Cl)c1ccco1 (stereo not given) | -1 | -1 | 7.8* | -1 | 1 | 3
CCN(CC)S(=O)(=O)c1ccc(N2CCCCC2)c(NC(=O)/C(C#N)=C/c2ccc(OC)cc2)c1 | 6.3* | 0 | 1 | -1 | -1 | 0
O=C(COc1ccccc1)NCC(c1ccco1)N1CCN(c2ccccc2)CC1 (stereo not given) | 0 | -2 | -1 | -1 | -2 | 12*
CC(=O)c1cccc(NC(=O)CC2S/C(=N/N=C/c3ccccc3)NC2=O)c1 (stereo not given) | 1 | 0 | -2 | -2 | 2 | -3
CSc1ccccc1NC(=O)COc1ccccc1C | 2 | 2 | 2 | 1.5* | 1 | 5
COc1ccccc1-c1cccc([C@@H]2C[C@H]3[C@H](CON3C)CN2C)c1 | -1 | 3.8* | -3 | 0 | 0 | -2
COc1ccc(C(c2nnnn2CC2CCCO2)N2CCN(c3cccc(C)c3C)CC2)cc1 (stereo not given) | -2 | 1 | 0 | -1 | 0 | -1
Cc1cc(NC(=O)NC(=O)c2ccc(F)cc2F)n[nH]1 | 3 | 3 | 5 | 0 | 0 | 11*
COc1ccc(CCn2c(-c3ccc(OC)cc3)nc3c(c(=O)c4ccccc4n3C)c2=O)cc1 | 1 | 0 | -5 | -1 | 0 | 2
O=C(Nc1ccccc1C(F)(F)F)c1cc(-c2cccc(O)c2)on1 | -1 | 1 | 1 | -1 | 1 | 4
O=C(N/N=C/c1sc(N2CCCCC2)nc1-c1cccs1)C1CC1 | -2 | -1 | 0 | -2 | -2 | -1
CC(C)(C)c1ccc(S(=O)(=O)NCC(=O)Nc2ccc(-c3nc4ccccc4s3)cc2)cc1 | 0 | 1 | 1 | -1 | 2 | 4
COc1ccc(C(=O)NCC(c2ccco2)N2CCCC2)cc1S(=O)(=O)N1CCCCC1C (stereo not given) | 0 | -2 | -1 | 0 | 1 | 1
SMILES | hcDAF-12 act | DAX1 inh-1 | SMARCA2 activ | ssDAF12 agonist | DAX1 inh-2 | hgDAF-12 ag
O=C(Nc1nccs1)c1sc2cc(Cl)ccc2c1Cl | 2 | 1 | 4 | 1.4* | 1 | 5
COc1cccc(NC(=O)Nc2nc(SC)ns2)c1 | 4 | 2 | 3 | 0 | 7.2* | 12*
S=c1[nH]nc(-c2ccco2)n1/N=C/c1ccc(Cl)c(Cl)c1 | 0 | 0 | -2 | -1 | -2 | 1
CCN(CC)C(=O)C1CCN(S(=O)(=O)c2ccc(-n3cnnn3)cc2)CC1 | -1 | 0 | -1 | -1 | -1 | -3
O=C(Nc1ccc(S(=O)(=O)NCc2ccco2)cc1)c1ccc(F)cc1 | -5 | -1 | -3 | -1 | -2 | -4
COc1ccc(OC)c(-c2nnc3n2N=C(c2ccc(OC)c(OC4CCCC4)c2)CS3)c1 | -4 | 2 | 1 | -1 | -3 | -2
CCOC(=O)CSC1=NC(=O)/C(=C/c2ccc(OC)cc2)S1 | / | / | / | / | 0 | /
O=C(COC(=O)COc1ccccc1[N+](=O)[O-])Nc1ccc(S(=O)(=O)N2CCCCC2)cc1 | 2 | 0 | -4 | 1.2* | 0 | 2
COc1ccc(C2(NC(C)=O)CCN(C(=O)c3cccs3)CC2)cc1 | 0 | 0 | 1 | -1 | -1 | -2
CCn1c(=O)c(C(=O)CC#N)c(N)n(Cc2ccccc2)c1=O | -2 | 1 | -3 | -1 | 4.9* | -3
C=C1C[C@H]2[C@@H]3CCc4cc(OC)ccc4[C@H]3CC[C@]12C | 0 | 0 | 0 | -1 | 1 | 2
O=C(c1cc2nc(-c3ccccc3)cc(C(F)(F)F)n2n1)N1CCOCC1 | / | / | / | / | 0 | /
S=c1nc[nH]c2c1[nH]c1ccccc12 | 5 | 0 | 2 | 0 | 2 | 0
COc1ccc(C(=O)NC2CCCCCC2)cc1OC1CCN(C(C)=O)CC1 | 0 | -1 | -3 | -1 | 0 | -2
O=Cc1cn(CC(=O)Nc2ccc(F)cc2)c2ccccc12 | -3 | -2 | 1 | -2 | -2 | -5
Cc1ccc(N2CCN(/N=C/C(Cl)=C/c3ccccc3)CC2)cc1 | 0 | 0 | 1 | -1 | 0 | -2
COc1ccc(Cc2nnc(SCC(=O)Nc3nc(C)cs3)o2)cc1 | -1 | 0 | 1 | 1.0* | 1 | 0
CCc1nc(NCCC(C)C)c2nnn(Cc3ccccc3)c2n1 | 1 | 0 | -1 | -1 | 1 | -2
CCNC(=O)Oc1ccc[nH]c1=O | 0 | 0 | 1 | 0 | 1 | -1
Cc1csc2ncc(C(=O)Nc3ccccc3F)c(=O)n12 | 6.2* | 1 | 1 | 0 | 1 | 6
Cc1nc2cc(NC(=O)c3ccc(Br)s3)ccc2s1 | 1 | 3 | 1 | 0 | -2 | 11*
CNc1ncnc(Sc2nc(N)nc3nc[nH]c23)c1[N+](=O)[O-] | -2 | -3 | -2 | -1 | -1 | 6
O=c1[nH]c2ccccc2n1C1CCCCC1 | -1 | 0 | -3 | -2 | 6.1* | 0
